SMILES strings stand for the structures. In all, about 1,000 compounds were measured (“thermal shift dTm”: median about 0.19, highest 2% from about 1.7 on). The sample as a whole holds a higher share of the highest values than the screen did. Active and inactive are the calls of the source.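 Rule for the calls: active = mean rise in melting temperature of at least 1 degC over same-plate control wells; inactive = below that, where a call was filed.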

Chain of Sulfhydryl oxidase 1 (Homo sapiens) (O00391 whole entry, looked up): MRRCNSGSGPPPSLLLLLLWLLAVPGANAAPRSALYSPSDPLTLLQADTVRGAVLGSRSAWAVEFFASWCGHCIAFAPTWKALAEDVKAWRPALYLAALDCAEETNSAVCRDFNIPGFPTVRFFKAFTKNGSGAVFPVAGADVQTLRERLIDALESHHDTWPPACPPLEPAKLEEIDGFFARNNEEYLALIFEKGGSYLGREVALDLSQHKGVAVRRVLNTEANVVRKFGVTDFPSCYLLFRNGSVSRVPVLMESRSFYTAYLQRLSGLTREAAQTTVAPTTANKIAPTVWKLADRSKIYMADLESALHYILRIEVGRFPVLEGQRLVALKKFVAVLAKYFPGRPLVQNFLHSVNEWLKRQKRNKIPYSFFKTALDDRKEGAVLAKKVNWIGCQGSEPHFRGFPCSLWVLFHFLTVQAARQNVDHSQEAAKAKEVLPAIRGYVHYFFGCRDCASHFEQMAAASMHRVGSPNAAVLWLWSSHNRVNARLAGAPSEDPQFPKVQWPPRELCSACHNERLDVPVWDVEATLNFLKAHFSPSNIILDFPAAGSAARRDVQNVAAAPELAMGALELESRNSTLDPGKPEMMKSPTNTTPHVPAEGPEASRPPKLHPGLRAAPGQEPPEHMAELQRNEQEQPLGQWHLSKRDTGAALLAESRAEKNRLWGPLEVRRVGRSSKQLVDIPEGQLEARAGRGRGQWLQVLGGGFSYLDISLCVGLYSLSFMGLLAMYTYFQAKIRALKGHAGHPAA

This experiment addresses Sulfhydryl oxidase 1 (Homo sapiens) (UniProt O00391). Nature of the experiment: ligand-induced melting shift of human QSOX1 – biophysical, protein thermal shift, single concentration, QSOX1 inhibitor project, confirmation (AID 1347422).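 Note: dTm is compound Tm minus mean Tm of DMSO-only wells on that plate.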 The following applies: recombinant hQSOX1 thermal shift, Sypro Orange, at 25 µM, stronger effect = higher value.
With `O=C(CCc1ccccc1)Nc1cccc(-c2nc3ccccc3s2)c1`, the thermal shift dTm came out at 0.59 °C.
As for `O=C(CCC(=O)OCc1ccc(Br)cc1)Nc1cc(C(F)(F)F)ccc1Cl`, the thermal shift dTm turned out to be 0.17 °C.
With `NC(=O)c1ccc(NC(=O)c2cccc(C(F)(F)F)c2)cc1` the figure was 0.7 °C; with `COc1ccc(Cl)cc1Nc1nc(-c2ccccn2)cs1`, 0.1 °C.
Turning to `O=C(Nc1cccc(-c2ccco2)c1)C1CCN(C(=O)CCc2ccco2)CC1`, the thermal shift dTm was 1.03 °C (active).
As to `Cc1cc(C(=O)OCC(=O)Nc2ccc(Cl)cc2)c2ccccc2n1`, the thermal shift dTm was -0.03 °C (inactive).
`O=S(=O)(NCCC1=CCCCC1)c1ccc(Cl)s1`: the thermal shift dTm was found to be 0.17 °C.
`Cc1ccccc1NC(=S)NCCC(c1ccccc1)c1ccccc1`: the thermal shift dTm was 0.02 °C.
In the case of `O=C(Nc1nccs1)c1cccc(NC(=O)c2cc3ccccc3o2)c1` it was 1.07 °C (active); in that of `O=C(Nc1ccc2[nH]ncc2c1)c1cccc(F)c1`, 1.63 °C (active).
As for `Cc1ccc(-c2n[nH]c(-c3ccncc3)n2)cc1`, the thermal shift dTm came out at 0 °C.
Turning to `Cc1ccc(/C=C/C(=O)NCC(C)NC(=O)/C=C/c2ccc(C)cc2)cc1` (stereo not drawn), the thermal shift dTm stood at 0.45 °C.
With `O=C1OC(c2ccccc2)OC(=O)C1=Cc1ccc(-c2cccc(C(F)(F)F)c2)o1` (stereo not drawn) the figure was 1.07 °C (active).
In the case of `COc1ccc(OC)c(-c2nc(NC(=O)c3ccccc3OC)sc2C)c1` it was -7.06 °C (inactive); in that of `COc1ccc(CCC(=O)Nc2nc3ccc(S(C)(=O)=O)cc3s2)cc1`, 0.35 °C.
In the case of `CC(C)N(Cc1nc(-c2ccc(Cl)cc2)no1)S(=O)(=O)c1ccc(F)cc1` it was 0.02 °C; in that of `O=C(Nc1cccc(NC(=O)c2ccco2)c1)c1cccc(F)c1`, 1.39 °C (active); in that of `CCCC(=O)Nc1cccc(NC(=O)/C=C/c2ccc(Cl)cc2)c1`, -31.6 °C (inactive).
For `CCC(=O)c1ccc(OCC(=O)Nc2ccc(NC(C)=O)cc2)cc1`, the thermal shift dTm is -0.03 °C (inactive).
In the case of `CCN(CC)c1ccc2cc(-c3nc4ccccc4o3)c(=O)oc2c1` it was 0.15 °C; in that of `NC(=O)c1ccc(-c2ccc3[nH]ccc3c2)nc1`, 0.79 °C.
As to `CCC(c1ccccc1)c1nnc(NC(=O)Nc2ccccc2F)s1` (stereo not drawn), the thermal shift dTm was 0.2 °C.
Consider `CCOc1ccc(C(=O)Nc2cc(C)ccn2)cc1[N+](=O)[O-]`, for which the thermal shift dTm came out at 0.43 °C.
With `COc1ccc(-c2nc(-c3cccs3)c(-c3cccs3)[nH]2)cc1` the figure was 0.25 °C.
With `COc1ccc(C)cc1NC(=O)Nc1ccc(OC(F)F)c(Cl)c1` the figure was -0.79 °C (inactive); with `COc1ccc(NC(=O)Nc2ccc(C)cc2)c(OC)c1`, 0.2 °C; with `CCCc1cc(C(=O)Nc2ccc3[nH]ncc3c2)cs1`, 2.61 °C (active).
Consider `CCCN(CC1CC1)C(=O)c1cc(COc2ccc(OC)cc2Cl)on1`, for which the thermal shift dTm turned out to be 0.09 °C.
With `FC(F)(F)c1ccc(Cl)c(Nc2nnc(-c3ccncc3)s2)c1` the figure was 0.77 °C.
With `C=CCc1c(C)nc2c(-c3ccccc3)cnn2c1NCc1cccnc1` the figure was -0.08 °C (inactive); with `O=C(Nc1ccc(Cl)cc1)Nc1ccc(S(=O)(=O)Nc2ncccn2)cc1`, 1.03 °C (active); with `COc1cc(/C=N/O)cc(Br)c1OCc1ccccc1F`, 0.16 °C.
For `CCOc1ccc(/C=C/C(=O)Nc2ccc(OC)cc2OC)cc1`, the thermal shift dTm was determined as 0.02 °C.
With `O=C(CCSc1nc2sc3c(c2c(=O)[nH]1)CCCC3)Nc1ccccc1` the figure was 0.02 °C; with `CN(C(=O)Nc1ccc(F)cc1)c1ccccc1`, -1.43 °C (inactive).
Take `Cc1ccc(-c2cn(S(=O)(=O)c3cccc4nsnc34)nc2N)cc1`: the thermal shift dTm stood at 0.1 °C.
Regarding `CCOc1ccc(NC(=O)c2ccc(-c3csc(C)n3)cc2)cc1`, the thermal shift dTm was determined as 0.15 °C.
In the case of `Cc1ccc(S(=O)(=O)Nc2cccc(NC(=O)c3cccs3)c2)cc1`, the thermal shift dTm amounted to 0.48 °C.
For the molecule `Cc1nc(NC(=O)c2ccc(Br)s2)sc1C`, the thermal shift dTm was 0.27 °C.
With `CCN(C(=O)Nc1ccc(Cl)cc1)c1nnc(-c2ccccc2)s1` the figure was 0.16 °C; with `CCCCC1=NN2C(=N)/C(=C/c3ccc(Cl)cc3Cl)C(=O)N=C2S1`, 0.11 °C; with `Cc1ccccc1OCc1nc(-c2cccc(NC(=O)c3ccco3)c2)no1`, 0.57 °C.
On to `COc1cccc(NC(=O)Nc2cccc3ccccc23)c1`, for which the thermal shift dTm came to 0.01 °C.
In the case of `NC(=O)c1cn(-c2ccccc2)nc1-c1cccc(Br)c1` it was -0.72 °C (inactive).
In the case of `O=C(Nc1cccc(-c2noc(CCc3ccccc3)n2)c1)c1cccs1`, the thermal shift dTm was 0.1 °C.
With `COc1ccc(NC(=O)CSCc2ccccc2C)cc1Cl`, the thermal shift dTm was 0.02 °C.
With `CC(=O)Nc1ccc(NC(=O)c2nnn(-c3cccc(Cl)c3)c2N)cc1`, the thermal shift dTm was 0.55 °C.
Turning to `COc1ccc(-c2c(-c3ccc(OC)c(C)c3O)n[nH]c2C(F)(F)F)cc1`, the thermal shift dTm turned out to be 0.76 °C.
Regarding `O=S(=O)(c1cccs1)N1CCC(CO)(Cc2ccc(Cl)cc2)CC1`, the thermal shift dTm amounted to 0.18 °C.
In the case of `COc1ccc(C(=O)/C=C/c2cccc(OC)c2)cc1` it was 2.07 °C (active); in that of `CCNS(=O)(=O)c1ccc(NC(=O)Nc2cc(C)ccc2OC)cc1`, 1.17 °C (active).
As to `CCC(c1ccc(OC)cc1)N(CC)C(=O)Nc1ccccc1` (stereo not drawn), the thermal shift dTm came to 0.14 °C.
In the case of `OCc1ccc(OCc2ccc(F)cc2)c(Br)c1` it was 0.58 °C; in that of `COc1ccc(C(=O)Nc2ccc(Cl)c(C)n2)cc1Cl`, 1.85 °C (active); in that of `CCc1nc2sc(C(=O)c3ccccc3)c(N)c2c2c1CCCC2`, 0.11 °C.
Consider `O=C(CCCc1c[nH]c2ccccc12)NCCOc1ccc(Cl)cc1`, for which the thermal shift dTm was -0.03 °C (inactive).
In the case of `COc1ccc(OC)c(NC(=O)Nc2cccc(NC(C)=O)c2)c1` it was 1.91 °C (active); in that of `CSc1cccc(NC(=O)NCc2ccccn2)c1`, 0.18 °C; in that of `CC(=O)Nc1cccc(NC(=O)c2cccc(NC(=O)c3ccco3)c2)c1`, 0.37 °C.
In the case of `COc1ccc2[nH]cc(CCNC(=O)c3cccc(Cl)c3)c2c1` it was 1.74 °C (active); in that of `Cc1cnc(CNCc2ccccc2OCC(O)CN(C)C2CCCCC2)cn1` (stereo not drawn), 0.14 °C.
`CCc1c(C(=O)Nc2ccc3[nH]ncc3c2)csc1C`: the thermal shift dTm came out at 0.29 °C.
In the case of `O=C(Nc1ccc(Cl)cn1)c1cccc(NC(=O)c2cccs2)c1` it was 0.37 °C.
With `CCOc1ccc(Nc2nnc(C)s2)cc1` the figure was 0.28 °C; with `CC(=O)c1sc(Nc2ccc(Oc3ccccc3)cc2)nc1C`, 0.15 °C.
With `COc1ccc(NC(=O)Nc2cccnc2)cc1` the figure was 0.28 °C.
Regarding `c1ccc(COc2ccc(-c3noc(-c4ccccn4)n3)cc2)cc1`, the thermal shift dTm was 0.01 °C.
In the case of `O=S(=O)(NCCSC1CCCCC1)c1ccc(Cl)cc1` it was 0.11 °C; in that of `CCc1ccc(NC(=O)Nc2cc(F)ccc2F)cc1`, -15.7 °C (inactive); in that of `Cc1ccc(C(=O)Nc2nc(-c3ccccc3)c(C)s2)s1`, 0.01 °C.
On to `Cc1nnc(NC(=O)c2ccc(NC(=O)c3ccco3)cc2)s1`, for which the thermal shift dTm turned out to be 0.7 °C.
On to `Cc1sc(NC(=O)C#Cc2ccccc2)c(C(N)=O)c1C`, for which the thermal shift dTm was 0.33 °C.
As for `O=C(/C=C/c1ccc(F)cc1)Nc1ccncc1`, the thermal shift dTm was found to be 0.57 °C.
Consider `Cc1cc(C)nc(NS(=O)(=O)c2ccc(NC(=O)c3cccs3)cc2)n1`, for which the thermal shift dTm was 2.92 °C (active).
With `CCCOC(=O)c1c(NC(=O)C2CC=CCC2C(=O)O)sc(C)c1-c1ccc(F)cc1` (stereo not drawn) the figure was 0.77 °C.
In the case of `NC(=O)c1ccc(NC(=O)C2CC2(c2ccccc2)c2ccccc2)cc1` (stereo not drawn) it was 0.19 °C; in that of `CCc1ccc(NC(=O)Nc2ccc(Br)cn2)cc1`, 0.09 °C; in that of `COc1ccc(NC(=O)Nc2ccc(C(C)=O)cc2)c(C)c1`, 2.14 °C (active).
With `N#Cc1cccc(NC(=O)c2cc3ccccc3o2)c1` the figure was 0.32 °C.
Consider `Cc1ccc(NC(=O)Nc2ccc(Br)cc2)nc1`, for which the thermal shift dTm was 0.28 °C.
With `Cc1ccc(NC(=O)NCc2nc(-c3ccccc3Cl)no2)cc1` the figure was 0.2 °C.
Turning to `CC(=O)Oc1ccc2cc(-c3ccc(Cl)cc3)c(=O)oc2c1`, the thermal shift dTm turned out to be 0.11 °C.
In the case of `O=C(Nc1ccc(Cl)cc1)Nc1ccccc1OC(F)F` it was 0.25 °C; in that of `CCOc1ccc(NC(=O)Nc2cc(C)ccc2F)cc1`, 2.42 °C (active); in that of `O/N=C/c1cc(Cl)ccc1OCc1ccc(F)cc1`, 0.34 °C.
Consider `O=C(Nc1ccc(Cl)cc1)Nc1cccc(C(=O)NCc2ccco2)c1`, for which the thermal shift dTm is 3.11 °C (active).
As for `COc1ccc(/C=C/C(=O)Nc2cccc(C(C)=O)c2)cc1`, the thermal shift dTm was 1.18 °C (active).
Take `COC(=O)c1cccc(NC(=O)c2ccc(Cl)s2)c1`: the thermal shift dTm turned out to be 0.04 °C.
With `N#Cc1nc(/C=C/c2cccs2)oc1NCCc1ccccc1` the figure was -37.7 °C (inactive); with `CCc1ccc2c(c1)C(OC(C)=O)C(C)(C)C(c1cccc(Br)c1)N2` (stereo not drawn), 0.44 °C; with `Cc1[nH]nc(-c2ccc(O)c(O)c2O)c1Oc1ccc(F)cc1`, -5.32 °C (inactive).
In the case of `C=C(C)COc1ccc(NC(=O)c2cccnc2)cc1` it was 0.13 °C; in that of `O=C(Nc1ccc2ncccc2c1)c1cccc([N+](=O)[O-])c1`, 0.53 °C.
In the case of `O=C(Nc1nccs1)c1ccccc1OCc1ccccc1` it was 0.37 °C; in that of `Nc1cccc(/C=C/C(=O)c2ccccc2)c1`, 0.57 °C; in that of `COc1ccc2[nH]cc(CCNC(=O)c3ccc(OC(C)=O)cc3)c2c1`, 0.81 °C.
In the case of `O=C(NCc1ccc(Cl)c(Cl)c1)c1ccc(Br)cc1`, the thermal shift dTm was -0.13 °C (inactive).
With `Cc1nc(-c2cccc(NC(=O)c3cccc(F)c3)c2)cs1` the figure was 3.41 °C (active).
With `COc1ccc(NC(=O)c2ccoc2)cc1Cl`, the thermal shift dTm turned out to be 0.23 °C.
Turning to `CCc1ccc(NC(=O)COc2ccccc2F)cc1`, the thermal shift dTm is 0.24 °C.
As for `Cc1ccc(-c2cc(-c3ccc(F)cc3)n[nH]2)c(O)c1`, the thermal shift dTm was 1.84 °C (active).
With `O=C(Nc1cccc(-c2nc3ccccc3[nH]2)c1)C1CCCO1` (stereo not drawn) the figure was 0.02 °C; with `Cc1ncc(CNc2ccc(-c3nc4ccccc4[nH]3)cc2)cn1`, 0.14 °C; with `C/C=C/c1c(F)c(F)c(Oc2cccc(NC(C)=O)c2)c(F)c1F`, 0.63 °C.
In the case of `O=C(CN(c1ccccc1F)S(=O)(=O)c1ccccc1)Nc1ccc(F)cc1F` it was -0.03 °C (inactive); in that of `CCOc1ccc(NC(=O)Nc2cc(OC)c(OC)c(OC)c2)cc1`, 1.64 °C (active); in that of `CCOc1ccc(C(=O)Nc2cccc(-c3csc(C)n3)c2)cc1`, -0.65 °C (inactive).
As to `COc1ccc(C)cc1NC(=O)Nc1ccc(NC(C)=O)cc1`, the thermal shift dTm turned out to be 0.57 °C.

The values are drawn from PubChem BioAssay AID1347422 (Sanford-Burnham Center for Chemical Genomics, 2020).
